High-throughput results deposited in PubChem BioAssay by several laboratories.
BoNT A protease – inhibitors of Botulinum neurotoxin A light chain protease; multiplex microsphere protease substrate cleavage, flow cytometry; inhibition, % at 10 µM; hit rate 0.17% among 360,000; note: plate controls were buffer without enzyme for full effect and enzyme alone for no effect
BoNT-F LC inh – BoNT F light chain protease inhibition | hit rate 0.22% among 360,000 | inhibition, % at 10 µM | Multiplex microsphere protease cleavage assay, flow cytometry; in the data active = inhibition above about 35%, passing the limit was not always enough; inconclusive = no clear call, values can overlap the other calls; note: plate controls were buffer without enzyme for full effect and enzyme alone for no effect
Autofluor counter – counter-screen for toxin protease inhibitors: compound fluorescence; compound autofluorescence counterscreen, microsphere flow cytometry; active compounds read high; fluorescence intensity (test concentration not listed); hit rate 3.1% among 360,000; in the data active = fluorescence intensity above about 16000; inconclusive = no clear call, values can overlap the other calls
MazEF act – activators of E. coli MazEF toxin-antitoxin RNase | AID 504720 | FAM/BHQ RNA-DNA oligo cleavage fluorescence, 5 h | hit rate 0.32% among 350,000 | activation, % at 20 µM | P0AE70; in the data active = activation above about 50%
Anthrax LF prot – anthrax lethal factor protease inhibition | multiplex microsphere protease cleavage assay, LF | hit rate 0.12% among 360,000 | AID 588501 | inhibition, % at 10 µM; note: plate controls were buffer without enzyme for full effect and enzyme alone for no effect
Target sequence (P15917 whole entry, looked up): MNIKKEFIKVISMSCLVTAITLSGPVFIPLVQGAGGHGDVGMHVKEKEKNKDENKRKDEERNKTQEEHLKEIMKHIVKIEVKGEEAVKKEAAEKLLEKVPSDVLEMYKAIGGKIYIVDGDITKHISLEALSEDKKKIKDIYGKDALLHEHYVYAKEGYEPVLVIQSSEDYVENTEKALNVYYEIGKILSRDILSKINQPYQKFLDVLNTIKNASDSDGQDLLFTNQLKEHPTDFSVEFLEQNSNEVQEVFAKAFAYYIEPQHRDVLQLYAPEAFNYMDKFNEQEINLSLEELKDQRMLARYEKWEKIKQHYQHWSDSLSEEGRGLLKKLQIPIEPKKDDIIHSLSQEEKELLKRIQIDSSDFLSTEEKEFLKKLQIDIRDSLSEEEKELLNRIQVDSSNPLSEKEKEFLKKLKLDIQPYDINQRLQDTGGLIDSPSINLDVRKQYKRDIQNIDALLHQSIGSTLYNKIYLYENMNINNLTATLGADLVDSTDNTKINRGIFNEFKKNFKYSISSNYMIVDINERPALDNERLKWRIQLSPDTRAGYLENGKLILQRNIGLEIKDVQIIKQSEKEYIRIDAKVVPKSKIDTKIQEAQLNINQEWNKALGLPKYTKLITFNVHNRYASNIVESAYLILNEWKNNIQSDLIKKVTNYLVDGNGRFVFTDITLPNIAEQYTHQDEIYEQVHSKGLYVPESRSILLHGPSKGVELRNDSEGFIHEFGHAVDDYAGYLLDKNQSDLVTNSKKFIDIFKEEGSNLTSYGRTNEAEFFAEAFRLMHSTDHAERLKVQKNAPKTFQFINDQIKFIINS
Numbers without * were called inactive; ? = inconclusive; . = no result shown. Hits are enriched below; roughly 3.6% of the tested compounds scored in any of these assays. Cut-off read from the data, not from the text of the source, unless noted: active = inhibition above about 30%; inconclusive = no clear call, values can overlap the other calls; inactive = below that.

SMILES | BoNT A protease | BoNT-F LC inh | Autofluor counter | MazEF act | Anthrax LF prot
O=C(Nc1cccnc1)C1Cc2c(-c3ccc4c(c3)OCO4)ccnc2O1 (configuration not stated) | 0 | 1 | 4092 | . | -2
C=CCn1c(Cc2ccc(OCC)cc2)nnc1SCC(N)=O | 0 | 3 | 9473 | 1 | -2
Cc1onc(-c2ccccc2Cl)c1C(=O)N1CC(C)CC(C)C1 (configuration not stated) | -1 | -2 | 6250 | 17 | -2
O=C(Nc1ccc2c(c1)OCCO2)C1CCN(c2nnnn2-c2ccccc2)CC1 | 1 | 3 | 16234* | -3 | 1
Cc1nc(N2CCN(c3ccccc3)CC2)nc2c1C(=O)CC(c1ccccc1)C2 (configuration not stated) | 6 | 6 | 17903* | -11 | -12
Cn1c(=O)c(NCCc2ccccc2)c2c3c(cccc31)C(=O)c1ccccc1-2 | 47* | 41* | 9014 | 60* | 47*
Cn1nc(C(F)(F)F)cc1-c1ccc(/C=C(\C#N)C(=O)c2ccccc2)s1 | 4 | 17 | 4129 | 782* | ?
COc1cccc(NC(=O)c2cnsn2)c1 | -2 | -2 | 17160* | 5 | -4
O=C(NCc1ccc(Cl)c(Cl)c1)c1cc(C2CCCCN2C(=O)c2ccccn2)on1 (configuration not stated) | 0 | 2 | 2840 | . | -3
CCOC(=O)C1=C(C)C(c2ccccc2O)NC(=O)N1 (configuration not stated) | 2 | 2 | 19487* | 9 | 0
COc1cccc(C(=O)Oc2c(CN3CCOCC3)cc(Cl)c3cccnc23)c1 | 1 | -1 | 22802* | 4 | -2
CCCS(=O)(=O)NC(=O)C1(C)CCN(C(=O)COc2ccccc2)C1 (configuration not stated) | 0 | 2 | 3717 | . | 6
COc1ccc(CNc2nc3c(c(=O)n(Cc4ccc(Br)cc4)c(=O)n3C)n2C)cc1 | -2 | -6 | 20995* | 3 | -5
N#Cc1c(N)sc(=S)c2c1CCCCC2 | 6 | -43 | 3216 | -13 | 4
O=C(CSc1nnc(CNC(=O)c2ccco2)o1)Nc1cccc(C(F)(F)F)c1 | 0 | 5 | 5709 | 12 | -1
CC(=O)SCCC(=O)Nc1ccccc1 | ? | 17 | 17839* | -4 | 3
COc1ccc(-c2nnc(SCC(=O)N3CCN(c4ccccc4)CC3)o2)cc1OC | -1 | -4 | 4250 | 6 | -6
O=C(N=C1SC2CS(=O)(=O)CC2N1Cc1ccccc1Cl)C1CCCO1 (configuration not stated) | 0 | 2 | 4345 | -4 | 0
CCOCCCN1CN(Cc2ccco2)CNC1=S | 0 | -6 | 4161 | 5 | 6
Cc1cc(=O)[nH]c(SCC(=O)N2CCc3ccccc3C2)n1 | 0 | 0 | 20691* | 0 | 0
Cc1ccc(C2(C(=O)N3CCC(n4nc(-c5ccccc5)oc4=O)CC3)CC2)cc1 | -1 | -5 | 5431 | 1 | 1
CC(C)(C)NC(=O)c1ccc2c(c1)C(=O)N(C1CCCCC1)C2=O | -2 | -3 | 16466* | 2 | -6
COc1ccc(OCCOC(=O)CNC(=O)c2cccc(C)c2)cc1 | ? | ? | ? | 5 | ?
COC(=O)[C@]12CCCCC=C1N(Cc1ccco1)C(=O)[C@H](CC(=O)NCc1ccccc1)C2 | -2 | -13 | 6021 | . | 0
O=c1[nH]c(=O)n(Cc2ccco2)c(O)c1C=NCc1ccc2c(c1)OCO2 | 3 | 4 | 22050* | -8 | -1
SMILES | BoNT A protease | BoNT-F LC inh | Autofluor counter | MazEF act | Anthrax LF prot
NC(=O)c1c(/N=C/c2cccs2)sc2c1CCCC2 | 0 | -7 | 4917 | -2 | -10
CC1=C(C(=O)Nc2ccccc2F)C(c2cccs2)NC(=S)N1 (configuration not stated) | 1 | -4 | 4809 | 0 | -2
O=C(COc1ccc2ccccc2c1)N1c2ccccc2Sc2ccccc21 | -7 | -6 | 22677* | -5 | 1
Cc1ccc(N(C(=O)Cn2nnc(-c3ccc(F)cc3)n2)C(CC(C)C)C(=O)NCC2CCCO2)cc1 (configuration not stated) | -1 | -4 | 23138* | 2 | 0
Cc1ccsc1/C=C1\SC(=S)N(CC2CCCO2)C1=O (configuration not stated) | 35* | 7 | 4396 | 3 | 32*
CCCCOC(=O)n1c(SCC(=O)N(C)C)nc2ccccc21 | 6 | 6 | 20862* | -2 | 3
Cc1cccc(-n2c(=O)c(C#N)cc3c(=O)n4ccccc4nc32)c1 | ? | 1 | 20190* | 6 | 0
COC(=O)/C(C#N)=C(/Nc1ccc(F)c(Cl)c1)C(F)(F)F | . | . | . | 9 | .
O=c1oc2cc(OCc3nn[nH]n3)ccc2c2c1CCCC2 | 7 | 12 | 18827* | 2 | -5
Cc1ccc(-c2nnc(CSc3nc4cc5c(cc4cc3C)OCO5)o2)cc1 | 0 | -1 | 9192 | 437* | 4
CC1(C)C(=O)OC(c2cccs2)C(C)(C)C1=O (configuration not stated) | 0 | 0 | 19729* | -1 | -5
COc1ccc(-c2csc(C)n2)cc1OC | 0 | 4 | 23023* | 1 | -3
CC(=O)Oc1ccc(-c2cccc(C(=O)NCC(=O)O)c2)cc1 | -2 | -2 | 23862* | 11 | -1
CCN1C(=O)c2ccccc2Sc2ccc(C(=O)N3CCC4(CC3)OCCO4)cc21 | 1 | 6 | 7469 | 10 | 4
COC(=O)[C@H](CCSC)NC(=O)NCc1cccs1 | 0 | -14 | 8148 | -4 | -5
CCC(C)NC(=O)c1ccc(CS(=O)(=O)Cc2ccc(Cl)cc2)o1 (configuration not stated) | -4 | -6 | 23433* | 1 | -2
Cc1cc(C)n(Cc2ccc(C(=O)O)cc2)n1 | -1 | -1 | 8262 | -1 | -4
Cc1ccc(C(C)C)c(OCC(=O)c2c(O)c3ccccc3oc2=O)c1 | 0 | -3 | 2247 | -4 | -10
O=C(OCCN1C(=O)c2cccc3c(N4CCOCC4)ccc(c23)C1=O)c1cccc(Cl)c1 | . | . | . | -904 | .
CCN(C)C1CN(Cc2cn(Cc3ccc(F)cc3)nn2)S(=O)(=O)C1 (configuration not stated) | -1 | -9 | 5724 | . | -4
O=C(NNc1ccccc1)/C(=C\c1cccnc1)NC(=O)c1ccccc1 | -1 | -5 | 5885 | 9 | -2
Cc1cccc2cc(C(c3nnnn3CC3CCCO3)N3CCOCC3)c(=O)[nH]c12 (configuration not stated) | ? | 8 | 18150* | -2 | -7
Cc1cc(C)c(NC(=O)CNC(=O)COC(=O)/C=C/c2cccs2)c(C)c1 | . | . | . | -14 | .
Cc1noc(C)c1-c1ccc(C(=O)NCCC(F)(F)F)c2occc12 | 0 | 0 | 3726 | . | 1
Cc1ccccc1Oc1ncccc1C(=O)/C(C#N)=C/N(C)C | -2 | -1 | 23141* | -17 | -1
CCOC(=O)c1ccc(NC(=O)C23CCC(C)(C(=O)O2)C3(C)C)cc1 (configuration not stated) | 0 | 0 | 16270* | 7 | -2
CCCNC(=S)Nc1ccc2nc(-c3ccccn3)c(-c3ccccn3)nc2c1 | ? | -1 | 21151* | -18 | 8
CCn1c(SCC(=O)Nc2cc(C)on2)nnc1-c1cccnc1 | -1 | -2 | 20847* | 1 | -2
